Screens as filed in PubChem.
CYP2C9 inhib: human CYP2C9 inhibition; CYP2C9 Supersomes, luciferin-H conversion, luminescence; inhibition, % at 5 µM; actives 20% (n = 96,000);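 active = blocking of liver enzyme CYP2C9 beyond about 50% at 5 µM, limit read from the data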
CYP2C19 inh: inhibitors of human CYP2C19; CYP2C19 Supersomes, luciferin-H EGE luminescence, 30 min; actives 21% (n = 96,000); inhibition, % at 5 µM; P33261;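 active = CYP2C19 inhibition above a set limit at 5 µM in the primary screen, cut at about 50% in these data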;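 note: plate controls were negative control wells for no effect and 2.5 mM tranylcypromine positive control for full effect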
Target sequence (P33261 whole entry, looked up): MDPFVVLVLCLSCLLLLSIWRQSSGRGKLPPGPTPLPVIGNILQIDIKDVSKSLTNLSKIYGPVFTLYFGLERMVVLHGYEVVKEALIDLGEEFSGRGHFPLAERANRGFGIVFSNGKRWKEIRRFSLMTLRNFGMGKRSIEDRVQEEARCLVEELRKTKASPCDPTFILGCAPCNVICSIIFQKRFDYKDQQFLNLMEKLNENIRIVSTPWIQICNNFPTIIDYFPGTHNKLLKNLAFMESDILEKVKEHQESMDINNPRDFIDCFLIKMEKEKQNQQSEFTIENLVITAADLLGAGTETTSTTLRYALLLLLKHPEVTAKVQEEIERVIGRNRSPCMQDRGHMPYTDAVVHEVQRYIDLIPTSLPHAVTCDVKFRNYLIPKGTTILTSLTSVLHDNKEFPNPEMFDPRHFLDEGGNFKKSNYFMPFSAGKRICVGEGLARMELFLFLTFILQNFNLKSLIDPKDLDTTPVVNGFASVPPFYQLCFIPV
F-actin modifier: cytoskeleton assembly modification. HUVEC TNFa F-actin phalloidin imaging, high content. inhibition, % at 2 µM. actives 0.18% (n = 91,000). AID 836;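 active = inhibition above the batch mean plus 3 SD and confirmed as a hit by visual image inspection, cut at about 30% in these data, passing the limit was not always enough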
CYP2C19 activ: cytochrome P450 2C19 (human) activation; P33261; recombinant CYP2C19, luciferin-H EGE luminescence; active compounds read high; 0 = fully inhibited enzyme, 1 = untreated enzyme; activation factor at 5 µM; 96,000 tested, under 10 active; AID 1025;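 active = activation factor of at least 2 at 5 µM in the primary screen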;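 note: 0 = wells with 2.5 mM tranylcypromine and 1 = vehicle-only wells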
E-sel TNF inh: blocks E-selectin expression induced by TNF alpha; HUVEC TNFa-induced E-selectin immunofluorescence, high content; inhibition, % at 2 µM; actives 0.71% (n = 120,000); AID 1246;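 active = inhibition above the batch mean plus 3 SD, and confirmed as a hit on visual image review, cut at about 43% in these data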;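 note: 0% = TNF-stimulated DMSO wells and 100% = unstimulated control wells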
CYP2C9 activ: activators of human CYP2C9. P11712. recombinant CYP2C9, luciferin-H conversion, luminescence; active compounds read high; factor 1 = untreated enzyme, 0 = blocked. activation factor at 5 µM. actives 1.4% (n = 96,000). AID 1024;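 active = activation factor of 2 or more for CYP2C9 at a 5 µM dose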;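 note: 0 = sulfaphenazole-blocked wells and 1 = vehicle-only wells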
* marks the source's active call; other numbers are inactive results; nt = no result shown. An excerpt weighted towards active compounds, which were near 22% of everything screened.

SMILES	CYP2C9 inhib	CYP2C19 inh	F-actin modifier	CYP2C19 activ	E-sel TNF inh	CYP2C9 activ
CCc1nn(C(C)C(=O)N2CCN(Cc3ccccc3)CC2)c(=O)c2cc3occc3n12 (stereo not drawn)	67*	66*	nt	0.3	nt	0.3
Cc1nn(CC(=O)NC(C)c2ccccc2)c(=O)c2ccccc12 (stereo not drawn)	-54	13	nt	0.9	13	1.5
CCOC(=O)C1CCN(C(=O)CSCc2nc(-c3ccc(OCC)cc3)oc2C)CC1	81*	54*	nt	0.5	-37	0.2
CC(=O)Nc1ccc(S(=O)(=O)NCCc2ccc(S(N)(=O)=O)cc2)cc1	25	-7	16	1.1	-6	0.7
O=C(O)c1ccc(-c2ncc[nH]2)cc1	nt	nt	nt	nt	-12	nt
O=C(ONc1ccc(N=NC(=O)c2ccccc2O)cc1)c1ccccc1	71*	84*	-57	0.2	-44	0.3
O=C(Nc1cc(C(F)(F)F)ccc1N1CCOCC1)c1cccs1	15	59*	7	0.4	29	0.9
O=C(CN1CCN(Cc2ccccc2)C1=O)NCCCN1CCOCC1	6	4	4	1	nt	0.9
CCOC(=O)c1cnn(-c2nc(-c3cccc(F)c3)cs2)c1C(F)(F)F	72*	24	-3	0.8	24	0.3
COc1cccc(/C=N/n2c(=S)n(C)c3ccccc32)c1OC	44	6	-15	0.9	7	0.6
CCOc1ccc(Br)cc1/C=N/O	3	8	-6	0.9	6	1
O=C(Nc1ccc(F)c(F)c1)c1ccc2c(c1)OCO2	49	94*	7	0.1	nt	0.5
CCOC(=O)Cc1csc(NC(=O)c2c(O)c3ccccc3n(C)c2=O)n1	-22	-4	nt	1	nt	1.2
O=C(CSc1ncccn1)N1CCCc2ccccc21	nt	nt	nt	nt	-8	nt
Cc1occc1C(=O)Nc1cccnc1	-1	3	1	1	-27	1
O=C(NCc1cccnc1)c1ccc(COc2ccccc2Br)o1	61*	79*	6	0.2	12	0.4
CCOC(=O)c1c(NC(=S)Nc2ccc(OC)cc2)sc2c1CCCCC2	nt	nt	nt	nt	14	nt
CC(C)(C)NC(=S)Nc1ccc(Nc2ccccc2)cc1	54*	38	1	0.6	-7	0.5
Cc1noc(C)c1S(=O)(=O)N1CCC(Cc2ccccc2)CC1	59*	21	-19	0.8	nt	0.4
CSc1nnc(NC(=O)c2cc3ccccc3oc2=O)s1	5	2	10	1	1	0.9
COc1ccc(OCC(O)CN2C(=O)NC(C)(C)C2=O)cc1 (stereo not drawn)	nt	nt	-3	nt	-6	nt
CCOC(=O)NCc1ccc(S(=O)(=O)Nc2ccccc2C)cc1	25	69*	nt	0.3	nt	0.8
Cc1ccccc1NC(=O)C(C)c1cccc(C(=O)c2ccccc2)c1 (stereo not drawn)	78*	91*	-15	0.1	-10	0.2
OC(c1ccccn1)c1c[nH]c2ccccc12 (stereo not drawn)	12	12	67*	0.9	4	0.9
COc1ccccc1N1CCN(Cc2ccsc2)CC1	9	40	15	0.6	8	0.9
SMILES	CYP2C9 inhib	CYP2C19 inh	F-actin modifier	CYP2C19 activ	E-sel TNF inh	CYP2C9 activ
CC/C(=N\NC(=O)c1csc(C)c1C)c1cccs1	14	75*	-2	0.3	-12	0.9
O=C(CN(Cc1cccs1)C(=O)CNS(=O)(=O)c1ccccc1)NCc1ccco1	27	52*	-1	0.5	2	0.7
COc1ccc([N+](=O)[O-])cc1NC(=S)NC(NC(=O)C(c1ccccc1)c1ccccc1)C(Cl)(Cl)Cl (stereo not drawn)	69*	16	-21	0.8	-15	0.3
Cc1ccccc1N1CCN(c2ncnc3c2cnn3Cc2ccc(Cl)cc2)CC1	76*	41	-13	0.6	-22	0.2
Cc1cc2c(cc(C(=O)OC(C(=O)NCc3ccco3)C(C)C)n2C)o1 (stereo not drawn)	47	66*	7	0.3	5	0.5
CC(=O)Nc1ccc(S(=O)(=O)Nc2nc3ccc(C)cc3s2)cc1	40	31	-24	0.7	-57	0.6
COc1ccc2cc(C(=O)N3CCOCC3)sc(=O)c2c1OC	2	2	13	1	nt	1
O=C(COC(=O)/C=C/c1ccc(Cl)cc1Cl)NCCC1=CCCCC1	nt	nt	nt	nt	-16	nt
Cc1ccccc1NC(=O)CC1SC(=NC2CCCCC2)NC1=O (stereo not drawn)	67*	1	nt	1	3	0.3
CSc1c(-c2ccccc2)nc2ccccc2c1C(=O)O	-13	-16	8	1.2	-1	1.1
Cc1cccc(CCNC(=O)CCc2nnc(CCc3ccccc3)o2)n1	nt	nt	nt	nt	-4	nt
Cc1ccccc1-n1c(Cn2c(=O)sc3ccccc32)nnc1SCC(=O)Nc1nccs1	nt	nt	nt	nt	-21	nt
COc1ccc(CSc2n[nH]c(C)n2)cc1Br	14	39	-3	0.6	18	0.9
COC(=O)c1ccccc1NC(=O)CCS(=O)(=O)c1ccc(Br)s1	-6	62*	nt	0.4	19	1.1
C=CCOC(=O)C1=C(C)NC(SCC)=C(C#N)C1c1ccc(Cl)cc1 (stereo not drawn)	86*	53*	1	0.5	-43	0.1
COc1ccc(CNC(=O)c2ccc(NS(=O)(=O)c3c(C)noc3C)cc2)cc1	58*	-3	45	1	13	0.4
CC(C)(C)NS(=O)(=O)c1ccc(CCC(=O)NCc2cccnc2)cc1	87*	36	7	0.6	-7	0.1
Fc1ccc(C(c2nnnn2Cc2cccs2)N2CCN(C3CCCCC3)CC2)cc1 (stereo not drawn)	9	86*	2	0.1	-17	0.9
NCCCC[C@@H]1NC(=O)[C@H](CCC(=O)O)NC(=O)c2cc([N+](=O)[O-])cc(I)c2OCC[C@@H](C(N)=O)NC1=O	nt	nt	nt	nt	-29	nt
Cn1c(CC(=O)Nc2ccccc2)nnc1SCCOc1ccccc1	10	13	6	0.9	-16	0.9
Cc1ccc(NC(=O)CCN2C(=O)CSC2=O)c(C)c1	nt	nt	-2	nt	-17	nt
O=S(=O)(c1ccccc1)N1CCN(c2ncnc3sc(-c4ccccc4)cc23)CC1	93*	82*	5	0.2	-20	0.1
CC(C)(C)NS(=O)(=O)c1ccc(CCC(=O)NCc2ccco2)cc1	67*	34	-2	0.7	-4	0.3
COc1ccc(-n2c(C)nn(C)c2=O)c(OC)c1	6	37	2	0.6	-10	0.9
COc1ccccc1CNC(=O)c1ccc(CS(=O)(=O)c2ccccc2OC)o1	52*	22	-84	0.8	4	0.5
Brc1ccccc1-c1nnc2sc(-c3ccc4c(c3)OCCO4)nn12	96*	74*	-3	0.3	4	0
Cn1cc(SCC(=O)N2CCOCC2)c2ccccc21	-25	90*	-12	0.1	50	1.3
